Among all 2,100 compounds or so, about 1,100 (52%) were called active. About 27% were inconclusive and are not listed. Calls come from the whole dose curve; as a rule, active = well fitted inhibition curve with a large enough effect; inconclusive = small, poorly fitted or top-dose-only effect; inactive = no such curve, though single readings can be large or run the other way. So high a share suggests a set chosen from earlier hits. Some of the results follow.
Target: DNA dC->dU-editing enzyme APOBEC-3G (Homo sapiens) (UniProt Q9HC16)
Sequence (Q9HC16 whole entry, looked up): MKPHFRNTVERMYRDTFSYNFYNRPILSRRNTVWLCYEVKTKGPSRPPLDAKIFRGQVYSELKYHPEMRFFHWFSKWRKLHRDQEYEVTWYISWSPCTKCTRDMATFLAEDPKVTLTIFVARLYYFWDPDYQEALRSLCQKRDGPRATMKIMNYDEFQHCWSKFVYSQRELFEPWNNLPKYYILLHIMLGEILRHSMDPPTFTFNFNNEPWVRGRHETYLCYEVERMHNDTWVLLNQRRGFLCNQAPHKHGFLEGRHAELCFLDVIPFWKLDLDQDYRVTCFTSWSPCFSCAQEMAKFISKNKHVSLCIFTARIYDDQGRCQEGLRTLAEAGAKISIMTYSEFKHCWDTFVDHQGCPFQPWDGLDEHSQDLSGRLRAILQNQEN
Test: qHTS for inhibitors of Vif-A3G interactions: Cherry picks counterscreen;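 note: hits raise yellow fluorescence by blocking Vif-driven A3G-eYFP degradation; nearly all actives have a fitted effect of over 70% in size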;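 for max response: max response given as percent of control signal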
Conditions: HeLa A3G-eYFP + Vif (tagged APOBEC3G with the HIV-1 protein that degrades it), eYFP fluorescence, 24 h
Procedure, shortened: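 HeLa cells stably expressing A3G-eYFP and Vif were treated for 24 h at 37 deg C with compounds at several concentrations; yellow fluorescence (Ex 488 nm, Em 500-530 nm) read by Acumen Explorer, MG132 as positive control.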
Potency is the fitted concentration of half-maximal effect.

Structure (SMILES)	Potency	max response
O=C(N/N=C/c1ccc(Cl)cc1)c1cc(-c2cccnc2)nc2ccccc12	2.5 µM (active)	–
CN(C)CCCN(C(=O)/C=C/c1cccs1)c1nc2ccc(F)cc2s1	–	-22.2% (inactive)
CCc1ccc2nc(N(CCCN(C)C)C(=O)c3ccc(S(=O)(=O)N(C)C4CCCCC4)cc3)sc2c1	–	5.65% (inactive)
O=C(CCCCl)Oc1ccc2cc(-c3ccc4ccccc4n3)c(=O)oc2c1	–	32.5% (inactive)
CC(=O)c1cccc(NC(=O)C2CCCN(S(=O)(=O)c3cccc4nonc34)C2)c1 (configuration not stated)	–	11.2% (inactive)
CC(C)CCNC(=O)c1ccc2c(c1)NC(=O)C(CS(=O)(=O)Cc1cccc(Br)c1)N2 (configuration not stated)	–	2.76% (inactive)
Cc1sc(-c2cc3c([nH]c2=O)CC(c2ccccc2)CC3=O)nc1-c1ccc(Cl)cc1 (configuration not stated)	1.3 µM (active)	–
CN(C)c1ccc(/C=C2\Cc3ccccc3C2=O)cc1	2.59 µM (active)	–
Cc1ccc(C=NNC(=O)c2cc(-c3cccnc3)nc3ccccc23)o1	15.8 µM (active)	–
O=C(Cn1ncc(Cl)c(Cl)c1=O)NC(=O)NC1CCCCC1	14 µM (active)	–
CN(C)c1ccc(/C=C2/C[N+](C)(C)C/C(=C/c3ccc(N(C)C)cc3)C2=O)cc1	8.2 µM (active)	–
COc1ccc(OC)c(C2CC(=O)c3c([nH]c(C(=O)OCC4CCCO4)c3C)C2)c1 (configuration not stated)	5.59 µM (active)	–
COc1cc(/C=C/C(=O)c2ccc3c(c2)OCCO3)cc(Br)c1OCC(=O)N(C)C	14 µM (active)	–
COCCOC(=O)c1[nH]c2c(c1C)C(=O)CC(c1ccccc1)C2 (configuration not stated)	0.994 µM (active)	–
CCOc1cc(-c2nnc(SCC(=O)NCc3ccccc3)nc2-c2ccc(OC)c(OCC)c2)ccc1OC	2.31 µM (active)	–
C=CCn1c(SCc2c(C)noc2C)nc2cc(C(=O)O)ccc2c1=O	17.7 µM (active)	–
O=C(O)CCCN1C(=O)/C(=C\C(Cl)=C\c2ccccc2)SC1=S	5.59 µM (active)	–
COc1cc(OC)cc(C(=O)N2CC(=O)Nc3ccccc32)c1	3.53 µM (active)	–
Cc1ccc2nc3c(cc(S(=O)(=O)c4ccccc4)c(=N)n3Cc3ccco3)c(=O)n2c1	–	17.8% (inactive)
N#CC1=C(N)Oc2c(sc3ccccc23)C1c1ccco1 (configuration not stated)	12.5 µM (active)	–
COc1ccc(NC(=O)c2ccc3c(c2)c(C)c(C)n3Cc2ccc(F)cc2)cc1	5.17 µM (active)	–
CCOc1ccc(NC(=O)N2CC=C(c3c[nH]c4ccccc34)CC2)cc1	18.4 µM (active)	–
CCn1c(SCC(=O)Nc2cccc(O)c2)nc2c1c(=O)n(C)c(=O)n2C	–	-1.18% (inactive)

Structure (SMILES)	Potency	max response
Cc1ccc(NC(=S)Nc2ccccn2)c(C)c1	–	-5.64% (inactive)
COc1ccc(-c2coc3cc4oc(=O)cc(-c5ccccc5)c4cc23)cc1F	2.23 µM (active)	–
COc1cc(Cn2c3ccc(NC(=O)CCc4ccccc4)cc3c(=O)n2C)ccc1F	3.53 µM (active)	–
CCCN1C(=O)S/C(=C/c2ccc(N3CCOCC3)o2)C1=O	–	50.5% (inactive)
Nc1c(C(=O)c2ccccc2)sc2nsc(SCCN3CCOCC3)c12	4.61 µM (active)	–
COc1ccc2[nH]c(C(=O)N/N=C/c3ccc(OC)c(O)c3)cc2c1	4.44 µM (active)	–
C[C@H]1CN([C@@H](C)CO)C(=O)Cc2cc(NC(=O)CCC(F)(F)F)ccc2O[C@H]1CN(C)S(=O)(=O)c1ccc(F)cc1	7.9 µM (active)	–
CN(C)c1ccc(/C=C/C=C/c2ccnc3ccccc23)cc1	4.61 µM (active)	–
Cc1cc(-c2ccccc2)c2c3c(c(-c4ccccc4)n2n1)c(=O)n(C)c(=O)n3C	–	9.15% (inactive)
CCC(C)Sc1ccc(-c2nc3cc(C)ccn3c2NC2CCCCC2)cc1 (configuration not stated)	–	26.9% (inactive)
O=C(CC1CC2CCC1C2)Nc1nc(-c2ccccn2)cs1 (configuration not stated)	–	10.6% (inactive)
CNC(=S)N/N=C(\C)c1ccc(Cl)s1	–	0.869% (inactive)
CCSC1=N/C(=C\C=C2/Oc3ccccc3N2CC)C(=O)S1	8.2 µM (active)	–
O=C(N/N=C/c1ccc([N+](=O)[O-])o1)c1cn2ccc3ccccc3c2n1	–	3.73% (inactive)
CC(C)(C)c1ccc(C(=O)C[n+]2cccc3cc(Cl)ccc32)cc1	18.4 µM (active)	–
CCCC1=[N+](CC(=O)c2ccc(Br)cc2)CCn2cccc21	–	-25.2% (inactive)
c1ccc(-c2cnn3c(-c4ccccc4)c(-c4ccccc4)nc3n2)cc1	2.59 µM (active)	–
Nc1ccc(/C=C/c2cc(Cl)nc3ccccc23)cc1	20.6 µM (active)	–
CCCCOc1ccc(-c2cc(C(F)(F)F)c(C#N)c(SCC(=O)O)n2)cc1	23.1 µM (active)	–
CC(=O)c1ccc2cccc3c2c1N=CN3C	12.5 µM (active)	–
CCOC(=O)COn1c(=O)c(-c2ccc(Br)cc2)[n+]([O-])c2ccccc21	–	4.24% (inactive)
O=C(N/N=C/c1cccc2ccccc12)c1n[nH]c2c1CCCC2	3.53 µM (active)	–
CCOc1ccccc1C1CC(=O)NC2=C1C(=O)CCC2 (configuration not stated)	12.5 µM (active)	–

Structure (SMILES)	Potency	max response
C[C@]12CCC[C@H](O1)c1c(cc3c(c1O)C(=O)c1c(O)cc(O)cc1C3=O)O2	16.4 µM (active)	–
CCOC(=O)c1c(CC(C)C)csc1/N=C/C1C(=O)CCCC1=O	–	-2.9% (inactive)
C/C(=N\Nc1nccnc1Cl)c1ccc(Cl)c(Cl)c1	–	-0.872% (inactive)
Cc1ccc(NC(=O)c2ccc(NCC3CCCO3)c([N+](=O)[O-])c2)cc1Cl (configuration not stated)	20.6 µM (active)	–
Cn1c(/C=C/c2ccc([N+](=O)[O-])o2)nc2ccccc2c1=O	14.6 µM (active)	–
CC[N+](C)(C(=O)O)/C(=C\c1ccccc1)c1ccnc2ccccc12 (configuration not stated)	16.4 µM (active)	–
CCCN1CCc2c(sc(NC(=O)c3ccc(S(=O)(=O)N(C)c4ccccc4)cc3)c2C(N)=O)C1	14.6 µM (active)	–
Cc1cc(C)c(NC(=O)Cn2c(=O)n(Cc3ccc(C(=O)NCc4ccco4)cc3)c(=O)c3sccc32)c(C)c1	18.4 µM (active)	–
O=C(NC(=S)N1CCN(c2ccccn2)CC1)c1ccccc1	–	-0.54% (inactive)
O=C(NC1C/C(=N/O)c2cc3c(cc21)OCO3)C(F)(F)F (configuration not stated)	–	-1.11% (inactive)
COc1ccccc1C=CC(=O)C=Cc1ccccc1OC	6.27 µM (active)	–
COC(=O)c1ccc(Cl)cc1NC(=O)N1CC=C(c2c[nH]c3ccccc23)CC1	23.1 µM (active)	–
O=c1c[n+]([O-])c2ccccc2n1OCc1c(F)cccc1F	19.8 µM (active)	–
CCOc1ccc(C(=O)C(CCC(CN(C)C)C(=O)c2ccc(OCC)cc2)CN(C)C)cc1 (configuration not stated)	–	-24.5% (inactive)
O=C(COC(=O)c1ccc(NS(=O)(=O)c2cccs2)cc1O)NCc1ccccc1	4.44 µM (active)	–
COc1ccc(-c2cnc3c(NC=O)cc(-c4ccccc4)cn23)cc1OC	3.14 µM (active)	–
CC(/C=N/NC(=O)c1cccc(F)c1)=C\c1ccccc1	9.94 µM (active)	–
Cc1nc(-c2ccc(Cl)cc2)sc1C(=O)NN	15.8 µM (active)	–
COc1cccc2sc(Nc3nc(-c4cc5ccccc5oc4=O)cs3)nc12	3.96 µM (active)	–
O=C1CN(C(=O)c2cc(Br)c(Br)s2)c2ccccc2N1	12.5 µM (active)	–
Cc1ccc(NC(=O)/C=C/c2ccc([N+](=O)[O-])s2)c(C)c1	10.3 µM (active)	–
Cc1nnc(N2C(=O)c3cccc4c([N+](=O)[O-])ccc(c34)C2=O)s1	20.6 µM (active)	–
O=[N+]([O-])c1ccccc1S(=O)(=O)Nc1ccc(-c2ccc(N3CCOCC3)nn2)cc1	–	0.357% (inactive)

Structure (SMILES)	Potency	max response
COC(=O)c1cccc(NS(=O)(=O)c2ccc(OC)cc2)c1C	7.04 µM (active)	–
CC(=O)Nc1sc(/C(C#N)=C/c2ccc(Cl)c(Cl)c2)nc1-c1ccc(C)cc1	0.731 µM (active)	–
CN1C(=O)C(O)(C2COC(C)(C)CC2=O)c2cc(Br)ccc21 (configuration not stated)	–	-0.606% (inactive)
Cc1cc(C)nc(-n2nc(C)cc2NC(=O)c2ccc(F)cc2F)n1	–	-9.45% (inactive)
CCN(CC)c1nc(C=Cc2ccc(N(C)C)cc2)c2nccnc2n1	0.651 µM (active)	–
Cc1ccc2ccc3cc(C(=O)Nc4ccc(C)c(F)c4)nc3c2[nH]1	–	-25.1% (inactive)
O=C(O)CSc1c2ccccc2cc2ccccc12	–	-3.73% (inactive)
CN(C)c1ccc(/C=C/c2ccnc3c(N)cccc23)cc1	14.6 µM (active)	–
CSc1ccc(/C=N/NC(=O)c2ccccc2Cl)cc1	12.5 µM (active)	–
CC(=O)Nc1cccc(-c2ccnc3c2CC(C)(C(=O)NCc2cccs2)O3)c1 (configuration not stated)	3.14 µM (active)	–
NNC(=O)c1oc2nc(-c3ccccc3)cc(-c3ccco3)c2c1N	18.4 µM (active)	–
N#CCC(=O)N/N=C/c1ccc(N2N=C(c3ccccc3)CC2c2ccccc2)cc1 (configuration not stated)	16.4 µM (active)	–
O=C1/C(=C\c2ccc(O)cc2)SC(=S)N1Cc1ccccc1	–	39.2% (inactive)
COc1ccc(C(=O)C[n+]2cc(Br)cc3ccccc32)cc1	8.2 µM (active)	–
Cc1cc([N+](=O)[O-])ccc1-c1ccc(/C=N/NC(=O)c2ccc(Br)o2)o1	20.6 µM (active)	–
Cc1c(N=C2N=C(NC(=O)c3cccs3)c3ccccc32)c(=O)n(-c2ccccc2)n1C	12.5 µM (active)	–
N#Cc1c(Nc2ccccc2)[n+]([O-])c2ccc(Cl)cc2[n+]1[O-]	–	26.1% (inactive)
COc1cc(/C=C2/SC(=S)N(Cc3ccccc3)C2=O)cc(Cl)c1O	2.23 µM (active)	–
CC(=O)c1cccc(-c2ccnc3c2CC(C(=O)NCc2ccc(F)c(F)c2)O3)c1 (configuration not stated)	2.8 µM (active)	–
Cc1ccc2nc(SCC(=O)Nc3ccc4sc(C)nc4c3)c(C#N)cc2c1	18.4 µM (active)	–
CCn1cc(/C=C/c2cc[n+](C)cc2)c2ccccc21	1.77 µM (active)	–
C=CCNC(=S)N/N=C/c1ccc(C)cc1C	–	-13.8% (inactive)
COc1ccc(-c2csc(NC(=S)NC(=O)/C=C/c3ccco3)n2)cc1Br	3.14 µM (active)	–

From PubChem BioAssay AID651813 (National Center for Advancing Translational Sciences (NCATS), 2012)
